We go through ten compounds from PubChem BioAssay (NCATS).

The structures appear in SMILES notation. “And” between values parts separate entries of the source, which are not always exact repeats. Equal values may be shown once. Inconclusive results are not listed. The source made the active and inactive calls. Unless noted, calls come from the whole dose curve.

The nature of assay [1]: Cell Viability - NIH 3T3 (AID 541; active = well fitted curve in the direction sought with a large enough effect; an effect the other way counts as inactive or inconclusive;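 note: cells exposed to compound for 40 hours; plate controls were DMSO alone for no effect and tamoxifen positive control for full effect; nearly all actives have a fitted effect of over 25% in size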). The following applies: NIH 3T3 cell viability, qHTS; activity change, negative = cytotoxicity: at 92.2 µM (top of the series). In outline: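 AC50 values reflect concentration-dependent loss of intracellular ATP in NIH 3T3 cells after 40 hr treatment in complete culture medium, quantified by luciferase-based luminescence.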
A short description of assay [2]: Cell Viability - H-4-II-E (AID 543; active = well fitted curve in the direction sought with a large enough effect; an effect the other way counts as inactive or inconclusive;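 note: cells exposed to compound for 40 hours; % is set by controls: 0 for no effect and ±100 for the full control effect; nearly all actives have a fitted effect of over 35% in size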). Put shortly:
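Here, cytotoxicity is measured in the rat hepatoma line H-4-II-E as loss of intracellular ATP after 40 hr compound treatment, detected by luciferase luminescence.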

Assay [3] in a line: MultiTox-Fluor Cytotoxicity Assay - LYMP1-001 - Live Cells (AID 947; active = well fitted curve in the direction sought with a large enough effect; an effect the other way counts as inactive or inconclusive;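 note: 0% = DMSO only and full inhibition = tetraoctylammonium bromide control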).
Assay [4] has as its target Peroxisome proliferator-activated receptor delta (Homo sapiens) (UniProt Q03181). Briefly: qHTS assay for small molecule agonists of peroxisome proliferator-activated receptor delta signaling (AID 588534).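 Note: 0% = DMSO basal wells and 100% = positive control agonist at 10 µM.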 Put shortly: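 Reporter cells were plated and held 5 hrs at 37 C before compounds were added. After 18 hrs at 37 C, CCF4 dye was loaded for 2 hrs at RT and fluorescence measured.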
(In general: In qHTS, concentration-response curves come from the screen itself.)

Assay [5] in a line: qHTS assay for small molecule antagonists of peroxisome proliferator-activated receptor delta signaling (AID 588535; active = well fitted inhibition curve with a large enough effect in the signal ratio, with a control signal flat, not every such curve was filed as active; the % refers to the signal ratio;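 for max response: cells co-treated with a PPAR-delta agonist as stimulator during compound exposure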). The following applies: HEK293T PPARd-UAS-bla, beta-lactamase FRET ratio, 18 h; 460 nm channel. Put shortly: (§1)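 Cells were seeded at 4000 per well in assay medium containing 2% charcoal/dextran FBS and held 5 hrs at 37 C. Compounds were then added for 18 hrs. CCF4 substrate was applied for 2 hrs at room temperature before fluorescence reading.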

In assay [6] the target is Peroxisome proliferator-activated receptor delta (Homo sapiens) (UniProt Q03181). Described as above. Put shortly:
as §1

For assay [7], the target named is Peroxisome proliferator-activated receptor gamma (Homo sapiens) (UniProt P37231). Briefly: qHTS assay for small molecule antagonists of peroxisome proliferator-activated receptor gamma signaling (AID 588537; active = well fitted inhibition curve with a large enough effect in the signal ratio, with a control signal flat, not every such curve was filed as active; the % refers to the signal ratio;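 note: reporter cells co-stimulated with 50 nM rosiglitazone agonist during compound treatment; % of control where 0% means no effect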). Put shortly: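 Step one: plate 3000 HEK293 UAS-bla cells per well in medium with 1% stripped serum and hold 6-6.5 h at 37 C. Step two: add compound and 50 nM agonist for 16 h. Step three: CCF4 loading, fluorescence read.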
Chain of Peroxisome proliferator-activated receptor gamma (Homo sapiens) (P37231 whole entry, looked up): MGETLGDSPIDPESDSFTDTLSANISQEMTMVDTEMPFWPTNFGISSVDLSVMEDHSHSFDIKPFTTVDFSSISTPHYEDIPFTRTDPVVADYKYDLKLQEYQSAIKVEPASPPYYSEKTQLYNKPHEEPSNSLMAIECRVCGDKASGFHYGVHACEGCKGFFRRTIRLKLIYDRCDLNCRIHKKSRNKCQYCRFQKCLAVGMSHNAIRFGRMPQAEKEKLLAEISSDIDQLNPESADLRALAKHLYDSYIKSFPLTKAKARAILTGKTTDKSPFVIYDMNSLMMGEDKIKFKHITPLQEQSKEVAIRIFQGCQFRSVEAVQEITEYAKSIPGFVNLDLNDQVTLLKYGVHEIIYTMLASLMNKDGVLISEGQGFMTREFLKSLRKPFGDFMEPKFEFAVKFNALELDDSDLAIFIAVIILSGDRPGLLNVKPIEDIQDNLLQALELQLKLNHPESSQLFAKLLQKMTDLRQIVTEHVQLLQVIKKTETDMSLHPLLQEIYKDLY

Assay [8] deals with Thyroid hormone receptor beta (Homo sapiens) (UniProt P10828). Briefly: qHTS assay for small molecule antagonists of thyroid hormone receptor beta signaling (AID 588547; active = well fitted inhibition curve with a large enough effect in the signal ratio, with a control signal flat, not every such curve was filed as active; the % refers to the signal ratio;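 note: cells stimulated with 0.4 nM T3 agonist during compound exposure; % is set by controls: 0 for no effect and ±100 for the full control effect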). Particulars: TR-UAS-bla HEK293, beta-lactamase ratio, antagonist mode, 18 h. Put shortly: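 TR-UAS-bla GripTite HEK293 cells in 2% charcoal/dextran FBS medium; compounds 0.59 nM to 92 uM with T3 at 0.4nM final, 18 h at 37 C. Beta-lactamase read by CCF4 fluorescence (460/530 nm); Hill fits gave IC50 and efficacy.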
Chain of Thyroid hormone receptor beta (Homo sapiens) (P10828 whole entry, looked up): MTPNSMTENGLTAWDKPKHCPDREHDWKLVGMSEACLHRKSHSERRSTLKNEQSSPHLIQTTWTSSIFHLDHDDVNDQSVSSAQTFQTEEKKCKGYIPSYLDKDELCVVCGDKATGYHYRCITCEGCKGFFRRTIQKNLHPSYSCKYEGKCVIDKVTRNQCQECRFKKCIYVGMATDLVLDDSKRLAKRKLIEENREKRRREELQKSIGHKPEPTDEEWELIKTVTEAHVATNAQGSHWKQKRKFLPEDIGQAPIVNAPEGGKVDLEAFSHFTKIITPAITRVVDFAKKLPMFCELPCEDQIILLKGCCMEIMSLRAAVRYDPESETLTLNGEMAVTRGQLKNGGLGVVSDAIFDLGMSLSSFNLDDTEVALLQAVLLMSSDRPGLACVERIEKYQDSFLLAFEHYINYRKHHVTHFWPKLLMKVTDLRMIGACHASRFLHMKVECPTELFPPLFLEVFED

A short description of assay [9]: qHTS assay for small molecule agonists of the antioxidant response element (ARE) signaling pathway (AID 651741; active = well fitted activation curve with a large enough effect in the signal ratio; the % refers to the signal ratio; note: % of control where 0% means no effect). In outline:
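HepG2 ARE-bla cells plated at 2,000 cells/well and incubated 5 h at 37 C/5% CO2 received 23 nL compound in DMSO. After 16 h at 37 C, LiveBLAzer B/G FRET substrate was applied for 2 h at room temperature and fluorescence read.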

Assay [10] is described as follows: qHTS assay for small molecule activators of the nuclear factor-kappa B (NF-kB) signaling pathway (AID 651749; active = well fitted activation curve with a large enough effect in the signal ratio; the % refers to the signal ratio; note: % of control where 0% means no effect). The following applies: NF-kB-bla ME-180 cells, beta-lactamase FRET ratio, 16 h; stronger effect = higher value. Put shortly: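 Incubation lasted 16 hr at 37C in 5% CO2 after 23 nL compound addition to ME-180 NF-kB-bla cells. Activation appears as beta-lactamase-mediated FRET loss.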

Assay [11] is described as follows: qHTS assay for small molecule disruptors of the mitochondrial membrane potential - 5 hr assay (AID 651755). Note: % is set by controls: 0 for no effect and ±100 for the full control effect; nearly all actives have a fitted effect of over 40% in size. In outline:
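HepG2 cells (2,000/well), attached overnight, exposed to compound 5 hr at 37C, then Mito-MPS dye 30 min. Fluorescence read for monomers (490/535 nm) and aggregates (540/590 nm).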

The nature of assay [12]: qHTS assay for small molecule agonists of the antioxidant response element (ARE) signaling pathway measured by Nrf2-dependant transcriptional activity (AID 720636; active = well fitted curve in the direction sought with a large enough effect in the repeat runs; an effect the other way counts as inactive or inconclusive;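 note: HepG2 cells with an ARE-driven luciferase reporter; % of control where 0% means no effect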). In outline:
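Attachment 6 hr at 37 C, then compound versus DMSO vehicle for 16 hr in ARE-luc HepG2 cells (1% dialyzed FBS); luminescence recorded 30 min after ONE-Glo addition at room temperature.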

The target of assay [13] is Glucocorticoid receptor (Homo sapiens) (UniProt P04150). The assay can be described thus: qHTS assay for small molecule agonists of glucocorticoid receptor signaling (AID 588532; active = well fitted curve in the direction sought with a large enough effect in the signal ratio, with a control signal flat; the % refers to the signal ratio;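 note: 100% = dexamethasone at 0.1 µM and 0% = DMSO only wells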). The following applies: HeLa MMTV-bla, beta-lactamase ratio, agonist, 18 h; stronger effect = higher value; percent of dexamethasone control, DMSO zero. Put shortly: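 Cells were plated and rested 3-5 h at 37 C, compounds were added in titration and incubated 18 h, then CCF4 substrate was loaded for 2 h at RT before reading blue/green fluorescence. EC50 came from Hill-equation fitting.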
Chain of Glucocorticoid receptor (Homo sapiens) (P04150 whole entry, looked up): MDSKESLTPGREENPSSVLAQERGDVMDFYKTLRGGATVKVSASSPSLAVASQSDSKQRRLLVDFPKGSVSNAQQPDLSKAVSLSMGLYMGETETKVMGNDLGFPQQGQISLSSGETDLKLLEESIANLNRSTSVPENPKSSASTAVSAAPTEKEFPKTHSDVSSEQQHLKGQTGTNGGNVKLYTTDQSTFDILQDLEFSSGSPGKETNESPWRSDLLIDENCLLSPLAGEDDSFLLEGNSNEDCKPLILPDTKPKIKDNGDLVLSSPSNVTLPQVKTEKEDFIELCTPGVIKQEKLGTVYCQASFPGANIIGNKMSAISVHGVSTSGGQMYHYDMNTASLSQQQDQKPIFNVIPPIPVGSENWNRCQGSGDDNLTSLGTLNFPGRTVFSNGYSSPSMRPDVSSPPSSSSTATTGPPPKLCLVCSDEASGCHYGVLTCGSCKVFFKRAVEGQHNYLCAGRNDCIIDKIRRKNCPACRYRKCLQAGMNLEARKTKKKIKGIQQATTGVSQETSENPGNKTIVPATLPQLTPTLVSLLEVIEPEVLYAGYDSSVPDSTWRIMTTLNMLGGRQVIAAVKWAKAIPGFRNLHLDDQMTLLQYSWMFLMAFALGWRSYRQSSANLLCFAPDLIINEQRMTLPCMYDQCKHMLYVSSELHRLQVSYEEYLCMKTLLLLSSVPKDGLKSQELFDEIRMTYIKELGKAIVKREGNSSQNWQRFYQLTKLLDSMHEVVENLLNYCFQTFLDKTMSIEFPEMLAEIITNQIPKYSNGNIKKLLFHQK

A short description of assay [14]: qHTS assay for small molecule disruptors of the mitochondrial membrane potential - 1 hr assay (AID 651754). Note: % is set by controls: 0 for no effect and ±100 for the full control effect; nearly all actives have a fitted effect of over 35% in size. In outline:
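Steps: seed HepG2 cells and let attach overnight; pin-transfer compound or vehicle; incubate 1 hr at 37C; add Mito-MPS dye for 30 min; read two-channel fluorescence for monomer and aggregate forms.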

The target of assay [15] is Vitamin D3 receptor (Homo sapiens) (UniProt P11473). Briefly: qHTS assay for small molecule antagonists of vitamin D receptor signaling (AID 588541).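 Note: receptor activated by calcitriol during compound treatment; % is set by controls: 0 for no effect and ±100 for the full control effect.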 In outline: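 VDR-UAS-bla HEK293T cells in 2% charcoal-stripped FBS were stimulated with 1-alpha,25-dihydroxyvitamin D3 (3 nM final) plus compound for 16 h at 37 C. The beta-lactamase CCF4 readout was normalized to 50 nM agonist and DMSO, and Hill fits gave IC50.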
Chain of Vitamin D3 receptor (Homo sapiens) (P11473 whole entry, looked up): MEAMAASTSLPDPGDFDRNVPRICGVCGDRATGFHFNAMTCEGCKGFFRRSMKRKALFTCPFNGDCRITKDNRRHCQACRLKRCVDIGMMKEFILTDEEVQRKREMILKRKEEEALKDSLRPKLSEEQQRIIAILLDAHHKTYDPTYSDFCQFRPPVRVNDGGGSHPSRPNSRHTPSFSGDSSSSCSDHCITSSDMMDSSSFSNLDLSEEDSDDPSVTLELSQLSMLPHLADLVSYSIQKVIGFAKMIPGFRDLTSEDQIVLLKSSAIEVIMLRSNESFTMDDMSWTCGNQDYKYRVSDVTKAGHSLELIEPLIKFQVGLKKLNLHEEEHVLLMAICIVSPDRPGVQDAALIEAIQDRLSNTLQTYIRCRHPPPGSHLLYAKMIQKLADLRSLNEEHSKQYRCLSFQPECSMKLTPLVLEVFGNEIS

A short description of assay [16]: Cell Viability - SK-N-SH (AID 435).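 Note: potency is the fitted concentration of half-maximal effect; compound exposure lasted 40 h at 37 °C.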 Particulars: SK-N-SH neuroblastoma cell viability qHTS. Put shortly: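 CellTiter-Glo ATP luminescence, 20 min RT read; cells pre-plated 5 hr, compound 40 hr at 37 °C, 1500 cells/well, complete medium. Normalized DMSO = 0, 100 uM tamoxifen = 100% inhibition; Hill-fit AC50.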
For assay [17], the target named is Nuclear receptor ROR-gamma (Homo sapiens) (UniProt P51449). The assay can be described thus: qHTS assay for small molecule antagonists of the retinoid-related orphan receptor gamma (ROR-gamma) signaling pathway (AID 651802; active = well fitted curve in the direction sought with a large enough effect; an effect the other way counts as inactive or inconclusive;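 note: CHO cells with doxycycline-induced ROR-gamma expression; luciferase reporter luminescence driven by ROR response element; % is set by controls: 0 for no effect and ±100 for the full control effect; nearly all actives have a fitted effect of over 60% in size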). Put shortly:
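Antagonism is scored as a fall in luminescence from a RORE-luciferase reporter in CHO cells expressing ROR under a TET-inducible promoter, measured 16hr after doxycycline induction in the presence of compound.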

Assay [18] deals with Glucocorticoid receptor (Homo sapiens) (UniProt P04150). The assay can be described thus: qHTS assay for small molecule antagonists of glucocorticoid receptor signaling (AID 588533; active = well fitted inhibition curve with a large enough effect in the signal ratio, with a control signal flat, not every such curve was filed as active; the % refers to the signal ratio; note: % is set by controls: 0 for no effect and ±100 for the full control effect). In outline: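 Antagonist-mode qHTS: compound titrations added to GRE-bla HeLa cells, then dexamethasone 2 nM final; 18 h, 37 C. CCF4 FRET fluorescence normalized to dexamethasone and DMSO; IC50 from Hill fit.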

The target of assay [19] is Estrogen receptor (Homo sapiens) (UniProt P03372). The assay can be described thus: qHTS assay for small molecule antagonists of estrogen receptor alpha signaling (AID 588513; active = well fitted curve in the direction sought with a large enough effect in the signal ratio, with a control signal flat, not every such curve was filed as active; the % refers to the signal ratio; note: % is set by controls: 0 for no effect and ±100 for the full control effect). Put shortly: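 Beta-lactamase reporter, antagonist mode, HEK 293 GripTite cells; 0.5nM E2 stimulus, 18 h, 37 C; CCF4 dye 2 h RT; fluorescence. IC50 and efficacy from Hill fits, normalized to E2 and DMSO.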
Chain of Estrogen receptor (Homo sapiens) (P03372 whole entry, looked up): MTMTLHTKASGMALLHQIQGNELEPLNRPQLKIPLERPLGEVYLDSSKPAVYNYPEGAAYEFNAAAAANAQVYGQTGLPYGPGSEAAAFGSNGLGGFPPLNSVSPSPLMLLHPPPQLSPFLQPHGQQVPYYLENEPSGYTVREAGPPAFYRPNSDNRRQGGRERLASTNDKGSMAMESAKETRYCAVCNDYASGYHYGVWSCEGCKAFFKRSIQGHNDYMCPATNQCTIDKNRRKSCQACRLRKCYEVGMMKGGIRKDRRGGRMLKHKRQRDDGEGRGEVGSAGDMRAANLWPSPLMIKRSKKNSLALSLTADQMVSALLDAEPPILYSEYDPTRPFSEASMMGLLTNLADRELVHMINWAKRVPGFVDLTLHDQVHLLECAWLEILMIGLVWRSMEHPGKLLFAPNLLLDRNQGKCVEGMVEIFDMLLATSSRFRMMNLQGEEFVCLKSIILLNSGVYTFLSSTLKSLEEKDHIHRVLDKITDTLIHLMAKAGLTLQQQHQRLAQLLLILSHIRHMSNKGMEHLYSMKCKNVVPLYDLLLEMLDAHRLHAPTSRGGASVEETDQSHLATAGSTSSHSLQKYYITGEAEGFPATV

Assay [20] shares this target. Briefly: qHTS assay for small molecule agonists of estrogen receptor alpha signaling (AID 588514).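 Note: 0% = vehicle only and 100% = reference agonist; nearly all actives have a fitted effect of over 70% in size.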 In outline:
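Reporter-gene assay. […] controls beta-lactamase in HEK 293 GripTite cells; after 18 hrs with compound, CCF4 substrate is added for 2 hrs and fluorescence is read.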

Chain of Peroxisome proliferator-activated receptor delta (Homo sapiens) (Q03181 whole entry, looked up): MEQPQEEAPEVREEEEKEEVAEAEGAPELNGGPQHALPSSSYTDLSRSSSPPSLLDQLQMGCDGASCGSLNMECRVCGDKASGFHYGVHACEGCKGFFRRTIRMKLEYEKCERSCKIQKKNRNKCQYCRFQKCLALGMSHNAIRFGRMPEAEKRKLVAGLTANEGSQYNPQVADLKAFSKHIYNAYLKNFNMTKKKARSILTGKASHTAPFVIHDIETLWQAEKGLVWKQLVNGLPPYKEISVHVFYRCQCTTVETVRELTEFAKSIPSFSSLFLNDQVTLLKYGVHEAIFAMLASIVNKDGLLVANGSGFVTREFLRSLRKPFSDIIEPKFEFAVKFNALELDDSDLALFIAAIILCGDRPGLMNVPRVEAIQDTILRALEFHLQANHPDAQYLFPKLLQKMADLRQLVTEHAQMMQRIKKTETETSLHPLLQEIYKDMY
Chain of Nuclear receptor ROR-gamma (Homo sapiens) (P51449 whole entry, looked up): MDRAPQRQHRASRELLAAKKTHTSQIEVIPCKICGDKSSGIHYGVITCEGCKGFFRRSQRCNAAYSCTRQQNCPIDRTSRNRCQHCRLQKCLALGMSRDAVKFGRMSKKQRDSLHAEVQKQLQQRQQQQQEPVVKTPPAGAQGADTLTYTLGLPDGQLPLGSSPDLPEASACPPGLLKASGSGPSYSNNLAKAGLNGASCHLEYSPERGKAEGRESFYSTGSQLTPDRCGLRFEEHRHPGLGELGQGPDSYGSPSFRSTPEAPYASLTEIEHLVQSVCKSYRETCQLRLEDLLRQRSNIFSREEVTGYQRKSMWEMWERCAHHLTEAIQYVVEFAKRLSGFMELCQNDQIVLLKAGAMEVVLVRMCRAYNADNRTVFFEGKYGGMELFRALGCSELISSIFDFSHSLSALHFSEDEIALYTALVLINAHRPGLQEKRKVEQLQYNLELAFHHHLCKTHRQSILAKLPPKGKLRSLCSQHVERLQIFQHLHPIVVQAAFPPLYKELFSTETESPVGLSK

Regarding `O=S(=O)(Cl)c1ccccc1`, the activity change, negative = cytotoxicity in assay [1] is -155% (active). In addition, the Potency result in assay [2], in assay [7], in assay [9], in assay [11] and in [12] was “inactive” throughout. Further, the outcome in assay [3], in assay [4] and in [6] was inactive. For the same compound, the max response in [5] was 7.79% and -11.8%. Moreover, the activity change % (negative = inhibition) in assay [8] is -1.94% (inactive) and -0.791% (inactive). The activation in [10] is 0.118% (inactive) and -0.385% (inactive).
As to `S=c1[nH]c2ccccc2[nH]1`, the Potency result in [1], in assay [2], in [7], in assay [14], in [11] and in assay [12] was “inactive” in each case. The activation in [13] is -3.9% (inactive). Further, the activity change % (negative = inhibition) in assay [8] was -0.89% (inactive).
As for `Clc1cccc2ccccc12`, the Potency result in [1], in assay [2], in [9], in assay [14], in [11] and in [12] was “inactive” in each case. The compound was classed as inactive in assay [4], in assay [6] and in assay [15]. Besides, the max response in [5] was -15.1%. In addition, in [8], the activity change % (negative = inhibition) was -4.95% (inactive). In addition, in assay [10], the activation is 0.856% (inactive).
`Nc1cc(Cl)cc(C(=O)O)c1Cl`: in [16], the Potency was > 92 µM (inactive). Moreover, the Potency result in assay [1], in assay [2], in [7], in assay [14], in [11] and in assay [17] was “inactive” in each case. In addition, in [12], the Potency result is “inactive”. Moreover, the compound was called inactive in [3], in assay [4], in assay [6] and in [15]. Moreover, the max response in [5] is -17.7% and 9.43%.
Turning to `Cc1ccc(N=C=O)cc1N=C=O`, in [16], the Potency was > 92 µM (inactive). In addition, the Potency result in assay [1], in [2], in assay [7], in [9] and in assay [12] was “inactive” throughout. The activation is 4.9% (inactive) and -2.62% (inactive) in [13]; 0.173% (inactive) and 0.839% (inactive) in assay [10]. For the same compound, the compound was classed as inactive in assay [18] and in assay [15]. Further, the activity change % (negative = inhibition) in assay [8] was -8.5% (inactive).
`CN(C)c1ccccc1`: the Potency entry in assay [1], in [2], in assay [9], in [14], in assay [11] and in assay [12] was “inactive” throughout. Further, the call in assay [3], in assay [18] and in assay [15] was inactive. The activation in assay [13] was -11% (inactive).
As for `CCC[N+](=O)[O-]`, the Potency entry in [1], in assay [2], in [7], in [17] and in assay [12] was “inactive” each time. In addition, the compound was called inactive in [4] and in [6]. Moreover, the max response in assay [5] is -21.5%. Moreover, the activity change % (negative = inhibition) in assay [8] is -9.22% (inactive). The activation in assay [10] was -0.704% (inactive).
For `CCOP(=S)(OCC)SCCSCC`, the Potency entry in [1], in assay [7], in assay [9], in assay [14], in assay [11] and in assay [17] was “inactive” in each case. Moreover, the Potency result in assay [12] is “inactive”. Further, the compound was called inactive in [3], in assay [18] and in assay [6]. Besides, the activation in assay [13] is 13.6% (inactive); in [10], -0.799% (inactive) and -0.139% (inactive). Further, in assay [5], the max response is -12.4% and 3.79%. For the same compound, the activity change % (negative = inhibition) in [8] is 6.91% (inactive) and -9.69% (inactive).
With `O=[N+]([O-])CCO`, the Potency entry in assay [1], in assay [19], in assay [20], in assay [17] and in [12] was “inactive” throughout. In addition, the call in assay [3] and in assay [18] was inactive. The activation in [13] is -6.62% (inactive); in assay [10], -0.859% (inactive). Moreover, the activity change % (negative = inhibition) in [8] was 2.47% (inactive).
Consider `Nc1ccc2ccccc2c1`, for which, in [16], the Potency is > 92 µM (inactive). Besides, the Potency result in assay [1], in assay [2], in assay [19], in assay [20], in assay [14] and in [11] was “inactive” each time. Moreover, the Potency entry in assay [17] and in assay [12] was “inactive” each time. Also, in [3], the result was inactive. Also, the activity change % (negative = inhibition) in [8] was -16.4% (inactive).
